# ChEMBL document CHEMBL3433997, “St. Jude Leishmania screening dataset” (2016)
# Target: Glucose transporter (Leishmania mexicana) (UniProt O61059)
# Assay: ST_JUDE_LEISH: Cytotoxicity at 2uM final concentration against transgenic Leishmania Mexicana promastigotes LmGT2 that are glucose transport deficient and complemented with the L. Mexicana glucose transporter 2. Activity is measured by DNA content using SYBR green in vitro
# Format: functional
row,SMILES,inhibition [%]
1,Cc1cc(NCCc2ccccc2)nc(NC(=N)Nc2ccc(Cl)cc2)n1,-1.21
2,O=S(=O)(NC1CCN(c2ccnc3cc(Cl)ccc23)C1)c1cccc(F)c1 (stereo not given),11.4
3,COc1ccc(Cn2c(Nc3cccc(C(F)(F)F)c3)nc3cc(C(=O)NCCN4CCCC4)cnc32)cc1Cl,15.6
4,CC1(C)N=C(NC(=O)c2cc([N+](=O)[O-])cc([N+](=O)[O-])c2)N=C(N)N1OCc1cccc2ccccc12,-0.37
5,COc1ccc2[nH]cc(C3CCN(CCCCNC(=O)c4ccc(NC(=O)c5ccc(Cl)cc5)cc4)CC3)c2c1,5.72
6,O=C(Nc1cccc(C(F)(F)F)c1)N1CCOC(CCN2CCC3(CCc4ccccc43)CC2)(c2ccc(Cl)c(Cl)c2)C1 (stereo not given),2.55
7,Cc1nc(N/C=C/c2ccc(O)cc2)cc(N2CCCC2)n1,7.13
8,COc1cccc(CNC(=O)c2ccnc(-c3ccc(CNCCOc4ccccc4)cc3)c2)c1,1.51
9,CCCn1c(Sc2ccc(C#N)c([N+](=O)[O-])c2)nnc1-c1cc(OC)cc(OC)c1,1.24
10,Cc1nc(N)nc(N)c1Oc1cccc(Cl)c1,0.35
11,CCCCCCCc1c(C)nc2cc(OC)ccc2c1O,7.02
12,c1ccc(CN2CCC(NCc3ccccc3-c3ccc(CNC4CCCC4)cc3)CC2)cc1,6.38
13,CCOc1ccccc1N1CCN(CCCNC(=O)/C(=C/C=C/c2cc3cc(Cl)c(Cl)cc3[nH]2)OC)CC1,1.24
14,COc1ccc(NC(=O)c2ccc(Br)c(C)c2)cc1N1CCN(CCCCc2ccccc2)CC1,0.85
15,O=C(/C=C/c1ccc(Cl)c(Cl)c1)NCCCCCN1CCC(n2c(=O)[nH]c3ccccc32)CC1,7.73
16,CN(C)S(=O)(=O)c1ccc(N2C(=O)C3C(C2=O)C2(c4ccccc4)C(=O)C3(c3ccccc3)C(c3ccccc3)=C2c2ccccc2)cc1 (stereo not given),-2.57
17,CCOC(=O)C(C#N)NC(=O)C=Cc1ccccc1 (stereo not given),5.14
18,COc1c(Br)cc(Br)cc1C(C)=O,-0.79
19,CC(C)CC(NC(=O)c1cccc(OCCN2CCOCC2)c1)C(=O)NC(/C=N/NC(=O)c1ccccc1)CCc1ccccc1 (stereo not given),5.71
20,COc1cc(NC(=O)/C=C/c2cccc3cc[nH]c23)ccc1OCCN(C(C)C)C(C)C,-2.66

row,SMILES,inhibition [%]
1,CCOCc1cnc(C)nc1CNC(=O)c1c(C)[nH]c2ccc(C)cc12,1.12
2,CC(CON1C(N)=NC(N)=NC1(C)C)c1ccc(Cl)cc1Cl (stereo not given),24.2
3,O=c1cc(NCCCNCc2scc3c(Cl)cc(C(F)(F)F)nc23)[nH]c2ccccc12,3.05
4,Cn1nc(-c2cccc(CN[C@@H]3CCc4ccc(O)cc43)c2)c2cnc(NCCCN3CCCC3)nc21,4.3
5,Nc1cccc(CNCc2cccc(-c3cccc(-c4nc5cc(F)ccc5[nH]4)c3)c2)c1,-0.66
6,Fc1ccc(CNc2ncc(-c3ccsc3)c(-c3nccs3)n2)cc1,0.95
7,CCc1cccc2c(C#N)cn(CC(=O)NCCc3ccccc3)c12,9.25
8,Cc1cc(N2CCCC2)nc(Nc2ccc(NC(=O)C(C)Oc3ccccc3)cc2)n1 (stereo not given),7.47
9,CCCC(C)NC(=O)[C@H]1CNCCN1C(=O)CCCc1ccccc1 (stereo not given in full),3.67
10,COc1ccc2[nH]ccc(=NN=Cc3ccc(N(C)C)cc3)c2c1,0.57
11,Cc1nc(N)nc(N)c1CCCOc1ccccc1Cl,5.78
12,COc1cc(F)c2ncc(Cl)c(CCN3CCC(NCc4ccc5c(n4)NC(=O)CS5)CC3)c2c1,-2.08
13,CCOc1ccc(Nc2nc(N)c3ccccc3n2)cc1,6.25
14,c1cc(OCCN2CCCC2)ccc1CNC1CCN(CC2CCCCC2)CC1,-4.21
15,Cc1[nH]cnc1CSCCNC(=N)NCCCCCCCCNC(=N)NCCSCc1nc[nH]c1C,-0.05
16,Cc1cc(-c2cc(Cl)ccc2Cl)no1,-0.72
17,CC(=O)Nc1nc(C(=O)Nc2cccc(-c3ccc4c(cnn4CC4CC4)c3)c2)cs1,2.13
18,CC(C)c1ccc(S(=O)(=O)Nc2cccc(CCN3CCC(N4CCCCC4)CC3)c2)cc1,1.03
19,COc1ccc2nccc([C@@H](O)CNCCCN(C)CCOc3cc(F)cc(F)c3)c2c1,6.99
20,Nc1c2c(nc3ccccc13)C(=Cc1ccc(O)cc1)CCC2,2.9
